Assay outcomes (PubChem BioAssay)
Shown are actives, neighbours in structure and some others; about 18% of the full set was active somewhere.
TDP1 inh: qHTS Assay for Inhibitors of Tyrosyl-DNA Phosphodiesterase (TDP1) | Tyrosyl-DNA phosphodiesterase 1 (Homo sapiens), Q9NUW8 | recombinant TDP1, AlphaScreen DNA substrate cleavage | Potency, µM (series often up to 130 µM), actives largely listed as inhibitors | 0.28% of 350,000 active | AID 485290, 2010; further: nearly all actives have a fitted effect of over 40% in size
Target sequence (Q9NUW8 whole entry, looked up): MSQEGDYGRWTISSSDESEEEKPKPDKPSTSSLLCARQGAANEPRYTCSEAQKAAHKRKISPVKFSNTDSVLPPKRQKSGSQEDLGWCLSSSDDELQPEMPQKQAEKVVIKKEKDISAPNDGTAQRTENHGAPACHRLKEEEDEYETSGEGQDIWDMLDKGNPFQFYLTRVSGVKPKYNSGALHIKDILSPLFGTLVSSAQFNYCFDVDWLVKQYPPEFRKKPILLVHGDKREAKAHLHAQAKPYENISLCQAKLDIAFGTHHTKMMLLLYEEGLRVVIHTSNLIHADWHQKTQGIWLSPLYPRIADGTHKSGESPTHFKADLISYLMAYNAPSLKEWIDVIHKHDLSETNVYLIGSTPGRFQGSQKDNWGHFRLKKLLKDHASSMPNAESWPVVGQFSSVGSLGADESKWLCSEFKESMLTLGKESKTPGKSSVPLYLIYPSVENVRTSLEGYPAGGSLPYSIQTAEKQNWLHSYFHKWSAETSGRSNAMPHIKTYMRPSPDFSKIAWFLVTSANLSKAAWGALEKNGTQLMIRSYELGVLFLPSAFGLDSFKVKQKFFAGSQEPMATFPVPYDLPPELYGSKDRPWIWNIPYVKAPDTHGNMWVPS
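AlphaScreen read-out: signal falls as enzyme removes the 3' tyrosine-FITC from a 5'-biotinylated DNA oligo (15 nM, 5 min, RT). Enzyme was E. coli-made recombinant Tdp1 at 1 nM, exposed to compound for 15 min beforehand; beads 10 ug/ml, 10 min.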
VDR inh: Inhibitors of the vitamin D receptor (VDR): qHTS; VDR-SRC2-3 peptide fluorescence polarization, 2 h; Potency, µM, actives largely listed as inhibitors; AID 504847, 2011; Vitamin D3 receptor (Homo sapiens), P11473; 0.93% of 400,000 active
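Signal is fluorescence polarization, reporting how far test compounds block the interaction of VDR with the SRC2-3 coregulator peptide after a 2 h room-temperature incubation.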
KAT2A inh: qHTS Assay for Inhibitors of GCN5L2; Potency, µM (doses to about 58.9 µM), actives largely listed as inhibitors; 0.21% of 390,000 active; Histone acetyltransferase KAT2A (Homo sapiens), Q92830; GCN5L2 HAT assay, ThioGlo1 CoA-SH fluorescence
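Titration-based screen in which CoA formation is detected via maleimide probe ThioGlo1 (50uM) turning fluorescent on thiol reaction; substrates H3(1-25) 75uM and acetyl-CoA 70uM, GCN5L2 20nM, 20 min incubation at room temperature.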
TDP1 cell noCPT: qHTS for Inhibitors of human tyrosyl-DNA phosphodiesterase 1 (TDP1): qHTS in cells in absence of CPT; DT40 Tdp1-/- hTDP1 cells, no CPT, ATP luminescence, 48 h; Potency, µM (titrated, usually from 46.2 µM), usual class: inhibitors; 15% of 420,000 active; AID 686978, 2013; further: nearly all actives have a fitted effect of over 55% in size
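Readout: luminescence from CellTiter-Glo after 30 min in the dark at RT. Cells: DT40 Tdp1-/- with stable hTDP1, 400/well. Exposure: compounds alone, ≥48 hr, 37 °C.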
PLK1 PBD inh: qHTS for Inhibitors of PLK1-PDB (polo-like kinase 1 - polo-box domain): Primary Screen. Plk1 PBD binding of FITC phosphopeptide, fluorescence polarization. Potency, µM, actives largely listed as inhibitors. AID 720504, 2013. Serine/threonine-protein kinase PLK1 (Homo sapiens), P53350. 2.8% of 360,000 active; further: series mostly up to about 57 µM; nearly all actives have a fitted effect of over 65% in size
TDP1 cell CPT: qHTS for Inhibitors of human tyrosyl-DNA phosphodiesterase 1 (TDP1): qHTS in cells in presence of CPT. chicken DT40 Tdp1-/-;hTDP1 cells + 20 nM CPT, ATP luminescence, 48 h. Potency, µM (series often up to 46.2 µM), actives largely listed as inhibitors. 12% of 420,000 active. AID 686979, 2013; further: nearly all actives have a fitted effect of over 55% in size
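Chicken DT40 Tdp1-/- cells complemented with human TDP1, 400 cells/well, exposed to compounds plus 20 nM camptothecin for at least 48 h at 37 C; viability read as ATP content by CellTiter-Glo luminescence.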
Hits are given with their value; - = inactive; ? = inconclusive; . = not tested or not shown; [ ] = dose if it differs, or a comment. The call rests on the fitted dose curve; in most records, active means well fitted curve in the direction sought with a large enough effect; inconclusive means small, poorly fitted or top-dose-only effect, or another doubt; inactive means no such curve, though single readings can be large; an effect the other way counts as inactive or inconclusive.

SMILES	TDP1 inh	VDR inh	KAT2A inh	TDP1 cell noCPT	PLK1 PBD inh	TDP1 cell CPT
CN1CCN(c2ncc3c(n2)CCN(Cc2cc(Br)cs2)C3)CC1	-	-	-	?	.	16.4µM
Cc1ccc(CNC(=O)c2ccc3c(c2)S(=O)(=O)c2ccccc2C3=O)o1	.	?	.	16µM	-	?
O=C(CN1CCN(C(=O)CNC(=O)c2ccc3c(c2)OCO3)CC1)Nc1cccc(F)c1	-	-	-	-	-	-
COc1ccc(C(=O)c2sc(Nc3ccccc3F)nc2N)cc1	.	-	?	12µM	-	?
COc1ccc(N2CCN(C(=O)c3cc(S(=O)(=O)N4CCC(C)CC4)cn3C)CC2)cc1	-	-	-	21µM	.	23µM
CN(C)c1ccc(/C=C\C=C/c2ccnc3ccccc23)cc1	.	.	.	0.1µM	.	0.079µM
C#CC[N+](CC)(CC)CC#Cc1ccccc1	.	-	-	18µM	-	?
COc1ccc2c(c1)NC(c1ccc(OCC(C)C)cc1)=NC(c1ccncc1)=N2	-	-	-	?	.	?
NS(=O)(=O)c1ccc(NC(=S)N2CCN(C(=O)C3CCCO3)CC2)cc1 (stereo unspecified)	-	?	-	-	11µM	-
CCCc1ccc(-c2cc(NC(=O)CSc3nnc(N)s3)n(-c3ccccc3)n2)cc1	-	-	-	21µM	-	23µM
Cc1cc(C)cc(C(=O)Nc2c3c(nn2-c2ccccc2C)CS(=O)(=O)C3)c1	-	-	-	-	.	-
CCOC(=O)N1CCN(c2nc3ccc(C)cc3n3cnnc23)CC1	.	-	-	-	-	-
O=C(CCn1c(=O)c2cccn2c2cccnc21)N1CCN(c2ccccc2)CC1	-	-	-	?	.	?
COc1cccc(C(C)(O)c2nc(/C=C/c3ccccc3)cs2)c1 (stereo unspecified)	.	.	.	18µM	-	?
CCCCN(CC)CCCNC(=S)Nc1ccc2nc(N3CCN(CC)CC3)cc(C)c2c1	-	-	-	16µM	-	?
Cc1[nH]n(-c2ccc(Br)cc2)c(=O)c1/C=N/NC(=O)c1ccccc1	-	-	-	2.91µM	-	4.61µM
CCOC(=O)C1=C(C)N(CCCC(=O)O)C(=O)NC1c1ccc(OC)cc1 (stereo unspecified)	-	-	-	-	-	-
C#CCOCCOCCOCCNc1nc(N2CCOCC2)nc(N2CCN(C(=O)CCCCCCCCCCNC(=O)[C@@H]([C@H](C)O)n3cc(C)nn3)CC2)n1	-	-	-	16.4µM	-	?
O=C(Nc1ccc2nc(SCC(=O)N3CCCC3)sc2c1)c1ccccc1	-	-	-	-	.	-
CCCN(CC(=O)Nc1ccccc1OC)C(=O)CSC(=S)N1CCCC1	-	-	-	-	-	?
COc1cc2sc3ccc(C#CC4(O)CCCCC4)cc3c(=O)c2cc1OC	.	-	.	16.4µM	-	?
CCOC(=O)C[C@H]1c2cc(C(F)(F)F)ccc2S(=O)(=O)N1Cc1ccccc1	.	?	.	?	-	?
CCc1cccc(C)c1NC(=O)CSc1nc(C)cc(C)c1C(=O)Nc1ccccc1	-	-	-	?	.	?
CCC(/C=C1\Sc2ccc(OC)cc2N1CC)=C\c1sc2ccc(OC)cc2[n+]1CCCS(=O)(=O)[O-]	-	?	-	1.8µM	?	3.3µM
CCOc1ccc(-c2nc(CSCC(=O)N3CCN(c4ccc(F)cc4)CC3)c(C)o2)cc1	-	-	-	-	.	-
COc1ccc(NC(=O)C2CCCCN2N)cc1OC (stereo unspecified)	-	-	-	18.4µM	26.7µM	?
CCc1ccc(S(=O)(=O)Nc2ccc(O)c3c(=O)cc(-c4ccccc4Cl)oc23)cc1	.	-	-	-	-	?
